Assay results: PubChem BioAssay (EPA / NIEHS)
Active and inactive are the calls of the source. How the source made its calls: active means hit-call score of the fitted dose curve at least 0.9, where 1 is the maximum; inactive means score below 0.9.

Experiments:
[1] = CCTE_Simmons_MITO_basal_resp_rate: CCTE's HepG2 Seahorse XF Respirometric Screening Assay at Basal Respiratory State, Simmons Lab (AID 2284001); conditions: actives raise or lower the signal
How it was run: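 Basal-phase OCR in HepG2 cells, read at 6-min intervals across a 72-min run, with test compound injected at 125 nM–100 uM final (7 points). Fitted both directions against DMSO; three biological replicates per concentration.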

[2] = CCTE_Simmons_MITO_max_resp_rate: CCTE's HepG2 Seahorse XF Respirometric Screening Assay at Maximal Respiratory State [uncoupled], Simmons Lab (AID 2284002); conditions: actives raise or lower the signal
How it was run: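 HepG2, Seahorse XF96, maximal OCR post-FCCP. Cpd 125 nM–100 uM final (7 conc), n=3 biological. Kinetic reads every 6 min (3 min mix/3 min measure) over 72 min; fit bidirectional vs DMSO.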

[3] = CCTE_Simmons_MITO_inhib_resp_rate: CCTE's HepG2 Seahorse XF Respirometric Screening Assay at Inhibited Respiratory State [full ETC block], Simmons Lab (AID 2284006); conditions: actives raise or lower the signal
How it was run: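 OCR read-out in the inhibited phase following rotenone/antimycin A, after compound and FCCP injections, in HepG2 cells. Seven concentrations (125 nM to 100 uM final), three biological replicates, 6-min cycles over 72 min; DMSO baseline.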

[4] = CCTE_Shafer_MEA_acute_spike_number: CCTE's Neural Acute Assay for Total Number of Spikes, Shafer Lab (AID 2284008);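 on AC50: curve fitted for decrease in spike count so AC50 reflects inhibitors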
How it was run: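 Rat cortical cultures, DIV 13/15, 37 C. 40 min baseline rec, cpd 0.03-40 uM, 40 min post-dose rec. Band-pass 300-5000 Hz, spike threshold 8x rms; % change in spike count per well, DMSO neg ctrl, loss-of-signal fit.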

[5] = CCTE_Shafer_MEA_acute_firing_rate_mean: CCTE's Neural Acute Assay for Mean Firing Rate, Shafer Lab (AID 2284009);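 further: analyzed for loss of signal so actives lower firing rate relative to DMSO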
How it was run: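 Primary rat cortical neurons on 16-electrode MEA wells were exposed on DIV 13 or 15 to compound (0.03-40 uM). Spike counts per recording time, averaged over electrodes, were compared between 40-min baseline and 40-min post-exposure recordings as percent change.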

[6] = CCTE_Harrill_HTTr_Viability_MCF7: CCTE's 6-hour Cell Viability Assessment for the High-Throughput Transcriptomics (HTTr) Platform, in MCF-7 cells cultured in DMEM + 10% fetal bovine serum, Harrill Lab (AID 2284010)
How it was run: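 PI exclusion, high-content imaging; 8-pt dilution series, 6 h exposure; bidirectional fit vs DMSO (neg. ctrl/baseline); gain of signal = loss of membrane integrity.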

[7] = CCTE_Harrill_HTTr_Apoptosis_MCF7: CCTE's 6-hour Apoptosis Assessment for the High-Throughput Transcriptomics (HTTr) Platform, in MCF-7 cells cultured in DMEM + 10% fetal bovine serum, Harrill Lab (AID 2284011)
How it was run: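 Read-out: CellEvent Caspase 3/7 Green signal by high content imaging, gain-of-signal indicating apoptosis. MCF-7 cells, DMEM + 10% FBS, eight-point dilution series, 6 h exposure. Curves fitted bidirectionally relative to DMSO negative control.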

[8] = CCTE_Shafer_MEA_acute_burst_number: CCTE's Neural Acute Assay for Single-Electrode Bursts, Shafer Lab (AID 2284013)
How it was run: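 Primary rat cortical neurons on 16-electrode MEA wells, DIV 13 or 15, exposed to compound (0.03-40 uM; ≥3 wells); 40-min recordings at 37 C before and after treatment. Burst count expressed as percent change from baseline, DMSO as negative control.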

[9] = CCTE_Shafer_MEA_acute_per_burst_spike_number_mean: CCTE's Neural Acute Assay for Average Number of Spikes Per Burst, Shafer Lab (AID 2284015);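 further: hits are decreases in mean spikes per burst versus baseline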
How it was run: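 Percent change in mean spikes per single-electrode burst is compared between a 40 min baseline and a 40 min recording with compound (0.03-40 uM). Cultures were rat cortical neurons on MEA plates at DIV 13 or 15, recorded at 37 C, with DMSO as the negative control.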

[10] = CCTE_Shafer_MEA_acute_interburst_interval_mean: CCTE's Neural Acute Assay for Mean Interburst Interval, Shafer Lab (AID 2284016);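 further: percent change of mean interburst interval versus each well's own pre-dose baseline; curves fitted for decrease in interburst interval relative to DMSO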
How it was run: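 Percent change in mean single-electrode interburst interval was calculated per well from 40 min recordings before and after compound (0.03-40 uM). Recordings were made at 37 C on rat cortical cultures at DIV 13 or 15, with spikes detected at 8x rms threshold.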

[11] = CCTE_Shafer_MEA_acute_burst_percentage_mean: CCTE's Neural Acute Assay for Percentage of Spikes in a Burst, Shafer Lab (AID 2284017);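 on AC50: curve fitted for loss of signal so potency reflects decreased burst percentage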
How it was run: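 Well-level mean burst percentage from a 40-min recording after compound (0.03-40 uM) expressed as percent change from a 40-min baseline at 37C. Cultures: primary rat cortical neurons on MEA, dosed on DIV 13 or 15; fitted downward relative to DMSO.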

[12] = CCTE_Shafer_MEA_acute_burst_percentage_std: CCTE's Neural Acute Assay for Standard Deviation of Burst Percentage, Shafer Lab (AID 2284018);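 further: fitted in the negative direction so actives lower burst percentage SD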
How it was run: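 Value is percent change from baseline in the across-electrode SD of spikes-in-bursts percentage, wells with >/= 10 active electrodes. Acute 40-min exposure to 0.03-40 uM on DIV 13 or 15 rat cortical cultures, recorded at 37 C after 40-min baseline.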

[13] = CCTE_Shafer_MEA_acute_per_network_burst_spike_number_mean: CCTE's Neural Acute Assay for Average Number of Spikes in a Network Burst, Shafer Lab (AID 2284019);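 on AC50: curve fitted for loss of signal so actives reduce spikes per network burst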
How it was run: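 Percent change from baseline in mean spikes per network burst, spikes detected at 8x rms noise. Each compound at 0.03-40 uM in at least three wells of rat cortical cultures, recorded 40 min before and 40 min during exposure.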

[14] = CCTE_Shafer_MEA_acute_per_network_burst_spike_number_std: CCTE's Neural Acute Assay for Standard Deviation of Number of Spikes in a Network Burst, Shafer Lab (AID 2284020);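 further: fitted for decrease in spike-number SD versus DMSO so actives lower it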
How it was run: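 Endpoint: percent change from 40 min baseline in standard deviation of spikes per network burst, after 40 min compound exposure (0.03-40 uM, 37 C). Cortical rat neurons on MEA at DIV 13 or 15; spikes detected at 8x rms noise, 300-5000 Hz band-pass.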

[15] = CCTE_Shafer_MEA_acute_per_network_burst_electrodes_number_mean: CCTE's Neural Acute Assay for Mean Number of Electrodes in a Network Burst, Shafer Lab (AID 2284021);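 further: curves fitted for decreases only so hits reduce electrodes per burst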
How it was run: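 Readout: % change in mean electrodes active per network burst, post- vs pre-treatment, each well. Spikes detected at 8x rms noise after 300-5000 Hz band-pass; rat cortical cultures, DIV 13/15, compounds 0.03-40 uM, DMSO baseline.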

[16] = CCTE_Shafer_MEA_acute_network_burst_percentage: CCTE's Neural Acute Assay for Percentage of Network Bursts, Shafer Lab (AID 2284022);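 further: rat primary cortical neuron networks on multiwell MEA recorded 40 min; curves fitted for loss so actives lower network burst percentage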
How it was run: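 Rat cortical cultures, DIV 13/15; 20 min equilibration, 40 min baseline, compound 0.03-40 uM, 40 min recording, 37 C. Spikes: 300-5000 Hz band-pass, threshold 8x rms noise. Readout: % change in network-burst spike fraction; loss direction vs DMSO.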

[17] = CCTE_Shafer_MEA_acute_cross_correlation_area: CCTE's Neural Acute Assay for Area of Cross Correlation, Shafer Lab (AID 2284024);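 further: area under pooled inter-electrode spike cross-correlation near zero lag as percent change from own baseline; curves fitted for loss of cross-correlation area so actives lower synchrony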
How it was run: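 Rat cortical cultures, DIV 13/15, MEA; spikes detected at 8x rms noise (300-5000 Hz band-pass). Compound 0.03-40 uM, ≥3 wells each. Readout: % change in pooled inter-electrode cross-correlation area vs own baseline; DMSO negative control.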

[18] = CCTE_Shafer_MEA_acute_cross_correlation_HWHM: CCTE's Neural Acute Assay for Cross Correlation at Half Width at Half Maximum, Shafer Lab (AID 2284026);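 further: percent change per well from pre-dose baseline in spike cross-correlogram half width; hits are a decrease in cross-correlogram half width relative to DMSO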
How it was run: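 Read-out: half width at half maximum of action-potential cross-correlogram, percent change versus pre-treatment baseline, fitted in loss direction against DMSO. Rat cortical cultures, DIV 13 or 15, dosed 0.03-40 uM, 40-min recordings at 37 C.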

Measured: AC50

CCC(C)c1cc([N+](=O)[O-])cc([N+](=O)[O-])c1O (stereo unspecified)
inactive: [3] | [4] | [5] | [6] | [7] | [8] | [9] | [11] | [12] | [13] | [14] | [15] | [16] | [17] | [18]
active: [1] 0.329 µM | [2] 16 µM | [10] 31.4 µM

ClC(Cl)=C(c1ccc(Cl)cc1)c1ccc(Cl)cc1
active: [11] 33.2 µM
inactive: [4] | [5] | [6] | [7] | [8] | [9] | [10] | [12] | [13] | [14] | [15] | [16] | [17] | [18]

O=C(O)C(F)(F)C(F)(F)C(F)(F)C(F)(F)C(F)(F)C(F)(F)C(F)(F)C(F)(F)C(F)(F)F
inactive: [1] | [2] | [3] | [6] | [7]

C[C@]12CCC(=O)C=C1CC[C@@H]1[C@@H]2CC[C@@]2(C)[C@H]1CC[C@]2(C)O
inactive: [1] | [2] | [3] | [6] | [7]

Oc1ccc(C(c2ccc(O)cc2)(C(F)(F)F)C(F)(F)F)cc1
inactive: [3] | [6] | [7] | [8] | [9] | [10] | [12] | [13] | [14] | [15] | [16] | [17]
active: [1] 10.8 µM | [2] 21.6 µM | [4] 3.17 µM | [5] 3.16 µM | [11] 25.3 µM | [18] 30.5 µM

O=C(N[C@H]1CN2CCC1CC2)c1cc2ccoc2cn1
inactive: [4] | [5] | [6] | [7] | [8] | [9] | [10] | [11] | [12] | [13] | [14] | [15] | [16] | [17] | [18]

O=C(O)C(F)(F)C(F)(F)C(F)(F)C(F)(F)C(F)(F)C(F)(F)C(F)(F)C(F)(F)F
inactive: [1] | [2] | [3] | [6] | [7]

CCNc1nc(NC(C)C)nc(SC)n1
inactive: [1] | [2] | [3] | [6] | [7]

ClC1=C(Cl)[C@]2(Cl)[C@@H]3[C@H]4C[C@H]([C@@H]5O[C@H]45)[C@@H]3[C@@]1(Cl)C2(Cl)Cl
inactive: [6] | [7] | [8] | [10] | [12] | [14] | [15] | [16]
active: [4] 1.38 µM | [5] 1.4 µM | [9] 0.494 µM | [11] 0.0239 µM | [13] 0.358 µM | [17] 0.0119 µM | [18] 0.0859 µM

CC(c1ccc(O)cc1)(c1ccc(O)cc1)c1ccc(O)cc1
active: [1] 14.5 µM | [4] 3.97 µM | [5] 3.97 µM | [11] 29.6 µM | [12] 32.9 µM | [18] 33.4 µM
inactive: [2] | [3] | [6] | [7] | [8] | [10] | [13] | [14] | [15] | [16] | [17]

Oc1c(Cl)c(Cl)c(Cl)c(Cl)c1Cl
active: [1] 0.451 µM | [2] 16.2 µM
inactive: [3] | [6] | [7]

CCSC(=O)N(CC)C1CCCCC1
active: [1] 50 µM | [4] 20 µM | [5] 20 µM | [9] 20 µM | [10] 31.7 µM | [11] 7.15 µM | [14] 8.39 µM | [18] 8.09 µM
inactive: [2] | [3] | [6] | [7] | [8] | [12] | [13] | [15] | [16] | [17]
